# Inconclusive results are not listed. Activity calls are given as the source filed them. Rule for the calls: active = hit-call score of the fitted dose curve at least 0.9, where 1 is the maximum; inconclusive = response in the unintended direction; inactive = score below 0.9.
# Assay: ACEA_ER_AUC_viability: ACEA Biosciences xCELLigence Real-Time Cell Analysis on Estrogen Receptor Agonism for Viability (AID 2283782);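 note: continuous compound exposure with impedance area under curve over 80 h; hit means loss of impedance signal meaning reduced cell growth or viability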
# Procedure, shortened: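 T-47D human breast cells in phenol red-free RPMI1640 with 10% charcoal-stripped FBS were dosed with an 8-point 1:4 dilution series from 100 uM top final concentration, in duplicate. Impedance-based growth was followed for 80 h; AUC analysed versus DMSO.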
SMILES,outcome,AC50
CCCCOCCOC(=O)c1ccccc1C(=O)OCCOCCCC,inactive,–
O=C(O)c1ccc(C(=O)O)c(C(=O)O)c1,inactive,–
CCC=C(C)C=O,inactive,–
NC(=O)c1cnccn1,inactive,–
O=C1CCC(=O)N1,–,50 µM (active)
O=c1cc[nH]cc1,inactive,–
CCOC(=O)CC(C)C,inactive,–
CC(CO)c1ccccc1 (centres undefined),inactive,–
c1ccc(-c2nn[nH]n2)cc1,inactive,–
NNC(=O)OCc1ccccc1,inactive,–
Nc1ccn([C@H]2CC[C@@H](CO)O2)c(=O)n1,inactive,–
OC[C@@H](O)[C@H](O)[C@@H](O)[C@@H](O)CO,inactive,–
O=C(O)c1ccco1,–,50 µM (active)
O=S(=O)(O)c1cc(O)c(O)c(S(=O)(=O)O)c1,inactive,–
CC/C=C\CCOC(=O)C(C)C,inactive,–
CC(=O)c1ccc(C)cc1,inactive,–
CCOc1ccc(NC(C)=O)cc1,inactive,–
C/C=C(\C)C(=O)OC/C=C(\C)CCC=C(C)C,–,78.2 µM (active)
O=C(O)c1cccc(Cl)n1,inactive,–
CCCCCc1cccc(=O)o1,inactive,–
CCCCCCOC(C)=O,–,38.5 µM (active)
CC(O)COCC(C)O (centres undefined),inactive,–
CC(C)OB(OC(C)C)OC(C)C,inactive,–
CC1(C)[C@H](C=C(Cl)Cl)[C@H]1C(=O)OCc1cccc(Oc2ccccc2)c1,–,12.5 µM (active)
OCCN1CCOCC1,inactive,–
CCCCC1CCCCC(=O)O1 (centres undefined),inactive,–
N=C1N=C(N)c2ccccc21,–,74 µM (active)
CC1=CC(O)CC(C)(C)C1 (centres undefined),–,71.8 µM (active)
CC(C)(O)C(=O)c1ccc(OCCO)cc1,inactive,–
